Experimental data as given in PubChem BioAssay (Tox21).
Results filed as inconclusive are left out. Activity calls are given as the source filed them. Unless noted, the call rests on the fitted dose curve; in most records, active means well fitted curve in the direction sought with a large enough effect in the repeat runs; inconclusive means weak or mixed curves; inactive means no such curve, though single readings can be large; an effect the other way counts as inactive or inconclusive.

Columns and labels:
[1] = qHTS assay to identify small molecule agonists of the hypoxia (HIF-1) signaling pathway - cell viability counter screen (AID 1224844; calls by dose curve; further: nearly all actives have a fitted effect of over 50% in size; further: potency means the concentration at half of the fitted maximal effect); settings: HRE-bla ME-180 viability, CellTiter-Glo luminescence, 17 h; series mostly up to 76.8 µM
Procedure, shortened: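 HRE-bla ME-180 cells, 2,000/well in 0.5% dialyzed FBS medium, treated 17 h at 37C with compounds. Viability read in the same wells as the bla reporter, by CellTiter-Glo luminescence after 30 min at room temperature.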

[2] = qHTS assay to identify small molecule agonists of H2AX (AID 1224845; active means well fitted activation curve with a large enough effect in the signal ratio in the repeat runs, not every such curve was filed as active; the % refers to the signal ratio; further: potency means the concentration at half of the fitted maximal effect); settings: CHO-K1 phospho-H2AX Ser139 HTRF, 3 h; series mostly up to 154 µM
Procedure, shortened: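 Phospho-H2AX Ser139 measured by HTRF (ex 320 nm; em 665 and 620 nm) after 24 hr antibody incubation. Compounds, 15 concentrations, 0.76% DMSO, were applied to CHO-K1 cells for 3hr at 37C before lysis.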

[3] = qHTS assay to identify small molecule agonists of H2AX - cell viability counter screen (AID 1224847; calls by dose curve; further: nearly all actives have a fitted effect of over 30% in size; further: potency means the concentration at half of the fitted maximal effect); settings: CHO-K1 viability, CellTiter-Glo luminescence, 3 h; series mostly up to 70.9 µM
Procedure, shortened: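 Viability of CHO-K1 (wild type) cells after 3 hr compound exposure was measured by CellTiter-Glo luminescence.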

[4] = qHTS assay to identify small molecule antagonists of the estrogen related receptor (ERR) signaling pathway from Tox21 library (AID 1224848); settings: ERR reporter cell line, luciferase antagonist mode, 18 h; series mostly up to 92.4 µM; further: nearly all actives have a fitted effect of over 50% in size; further: potency means the concentration at half of the fitted maximal effect
Procedure, shortened: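 Reading was by luminescence 30 min after ONE-Glo addition. Before that, ERR cells at 2,000 per well had rested 6 h at 37 C/5% CO2 and then received pin-tooled compounds in DMSO for 18 h at 37 C.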

[5] = qHTS RealTime-Glo MT Cell Viability Assay in HepG2 cells - 24 hour (AID 1224867); settings: RealTime-Glo luminescence; series mostly up to 76.8 µM; further: nearly all actives have a fitted effect of over 50% in size; further: potency means the concentration at half of the fitted maximal effect
Procedure, shortened: (§1)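 HepG2 cells were seeded at 600 cells/well together with NanoLuc luciferase and a cell-permeant prosubstrate, preincubated 5 h at 37 C/5% CO2, then pin-dosed with compounds in DMSO. Nonlytic luminescence from viable cells was read at each time point.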

[6] = A CellTox Green Cytotoxicity Assay to monitor cytotoxicity in HEK293 cells - 0 hour (AID 1224869); settings: CellTox Green fluorescence; series mostly up to 76.8 µM; further: nearly all actives have a fitted effect of over 50% in size
Procedure, shortened: (§2)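 HEK293 cells, 600/well, were preincubated 5 hours and then exposed to compounds at 37 C for up to 40 hours. A cell-impermeant cyanine dye staining dead-cell DNA was read by fluorescence at 0, 8, 16, 24, 32 and 40 h time points.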

[7] = qHTS RealTime-Glo MT Cell Viability Assay in HepG2 cells - 40 hour (AID 1224870); settings: RealTime-Glo luminescence; series mostly up to 76.8 µM; further: nearly all actives have a fitted effect of over 50% in size; further: potency means the concentration at half of the fitted maximal effect
Procedure, shortened: (§3)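 Real-time viability: cells seeded at 600 per well together with NanoLuc and cell-permeant prosubstrate, compounds added after 5 h incubation. Luminescence tracked at 0, 8, 16, 24, 32 and 40 h of exposure.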

[8] = A CellTox Green Cytotoxicity Assay to monitor cytotoxicity in HEK293 cells - 40 hour (AID 1224871); settings: CellTox Green fluorescence; series mostly up to 76.8 µM; further: nearly all actives have a fitted effect of over 45% in size; further: potency means the concentration at half of the fitted maximal effect
Procedure, shortened: as §2

[9] = qHTS RealTime-Glo MT Cell Viability Assay in HEK293 cells - 16 hour (AID 1224872); settings: RealTime-Glo luminescence; series mostly up to 76.8 µM; further: nearly all actives have a fitted effect of over 50% in size; further: potency means the concentration at half of the fitted maximal effect
Procedure, shortened: (§4)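 HEK293 cells were seeded at 600 cells/well together with NanoLuc luciferase and cell-permeant prosubstrate, preincubated 5 h at 37 C/5% CO2, then given compound in DMSO by pintool. Luminescence from viable-cell prosubstrate reduction was read repeatedly over 40 h.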

[10] = qHTS RealTime-Glo MT Cell Viability Assay in HepG2 cells - 8 hour (AID 1224873); settings: RealTime-Glo luminescence; series mostly up to 76.8 µM; further: nearly all actives have a fitted effect of over 55% in size; further: potency means the concentration at half of the fitted maximal effect
Procedure, shortened: as §3

[11] = qHTS RealTime-Glo MT Cell Viability Assay in HEK293 cells - 40 hour (AID 1224874); settings: RealTime-Glo luminescence; max response: stronger effect = lower value; further: nearly all actives have a fitted effect of over 50% in size; further: potency means the concentration at half of the fitted maximal effect
Procedure, shortened: (§5)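 600 cells/well were plated with the nonlytic NanoLuc/prosubstrate reagent, pre-incubated 5 h, then given 23 nL of compound in DMSO. Incubation at 37 C for 40 h, with luminescence from viable-cell-reduced substrate read repeatedly from 0 h.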

[12] = A CellTox Green Cytotoxicity Assay to monitor cytotoxicity in HepG2 cells - 16 hour (AID 1224876); settings: CellTox Green fluorescence; series mostly up to 76.8 µM; further: nearly all actives have a fitted effect of over 45% in size; further: potency means the concentration at half of the fitted maximal effect
Procedure, shortened: (§6)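 HepG2 cells, 600/well, preincubated 5 h with CellTox Green dye, then exposed to Tox21 compounds in DMSO at 37 C for up to 40 h. Dead-cell DNA fluorescence read at the indicated time point.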

[13] = A CellTox Green Cytotoxicity Assay to monitor cytotoxicity in HepG2 cells - 24 hour (AID 1224878); settings: CellTox Green fluorescence; series mostly up to 76.8 µM; further: nearly all actives have a fitted effect of over 45% in size; further: potency means the concentration at half of the fitted maximal effect
Procedure, shortened: as §6

[14] = A CellTox Green Cytotoxicity Assay to monitor cytotoxicity in HepG2 cells - 40 hour (AID 1224879); settings: CellTox Green fluorescence; series mostly up to 76.8 µM; further: nearly all actives have a fitted effect of over 40% in size; further: potency means the concentration at half of the fitted maximal effect
Procedure, shortened: as §6

[15] = qHTS RealTime-Glo MT Cell Viability Assay in HEK293 cells - 0 hour (AID 1224880); settings: RealTime-Glo luminescence; series mostly up to 76.8 µM; further: top concentration of the series differs between compounds; nearly all actives have a fitted effect of over 45% in size
Procedure, shortened: as §5

[16] = qHTS assay to identify small molecule agonists of the estrogen related receptor (ERR) signaling pathway from Tox21 library (AID 1224849; calls by dose curve; further: nearly all actives have a fitted effect of over 15% in size); settings: ERR reporter cell line, ONE-Glo luciferase, 18 h; at 92.4 µM (top of the series) unless noted
Procedure, shortened: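 ERR reporter cells (NTP line) pre-incubated 6 hours at 37 C, then exposed to compounds for 18 hours at 37 C. ONE-Glo luciferase luminescence was read after 30 minutes at room temperature.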

[17] = qHTS RealTime-Glo MT Cell Viability Assay in HEK293 cells - 32 hour (AID 1224868); settings: RealTime-Glo luminescence; series mostly up to 76.8 µM; further: nearly all actives have a fitted effect of over 50% in size; further: potency means the concentration at half of the fitted maximal effect
Procedure, shortened: as §4

[18] = A CellTox Green Cytotoxicity Assay to monitor cytotoxicity in HEK293 cells - 24 hour (AID 1224875); settings: CellTox Green fluorescence; series mostly up to 76.8 µM; further: nearly all actives have a fitted effect of over 45% in size; further: potency means the concentration at half of the fitted maximal effect
Procedure, shortened: as §2

[19] = qHTS RealTime-Glo MT Cell Viability Assay in HepG2 cells - 32 hour (AID 1224877); settings: RealTime-Glo luminescence; series mostly up to 76.8 µM; further: nearly all actives have a fitted effect of over 55% in size; further: potency means the concentration at half of the fitted maximal effect
Procedure, shortened: as §1
On the % scale 0 is the no-effect control and ±100 the full control effect.

O=c1[nH]sc2ccccc12
inactive: Potency [2] | Potency [6] | Potency [15]
active: Potency [1] 21.9 µM | Potency [3] 101 µM | Potency [4] 43.3 µM | Potency [5] 21.9 µM | Potency [7] 21.9 µM | Potency [8] 54.9 µM | Potency [9] 38.9 µM | Potency [10] 34.7 µM | Potency [11] 30.9 µM | Potency [12] 34.7 µM | Potency [13] 38.9 µM | Potency [14] 21.9 µM

CCc1cc(SCc2sc(-c3ccc(C(F)(F)F)cc3)nc2CN2CCN(c3ccc(OC)cc3)CC2)ccc1OCC(=O)O
active: Potency [1] 3.89 µM | Potency [2] 50.5 µM | Potency [3] 89.8 µM | Potency [4] 17.2 µM | Potency [17] 19.5 µM | Potency [9] 19.5 µM | Potency [11] 19.5 µM
inactive: activity change, positive = activation [16] -62.5% | Potency [6] | Potency [7] | Potency [10] | Potency [12] | Potency [13] | Potency [15]

Oc1cc2ccccc2c2ccccc12
active: Potency [1] 7.76 µM | Potency [2] 17.9 µM | Potency [3] 28.4 µM | Potency [5] 11 µM | Potency [17] 11 µM | Potency [7] 11 µM | Potency [8] 15.5 µM | Potency [9] 6.92 µM | Potency [10] 11 µM | Potency [11] 11 µM | Potency [18] 19.5 µM | Potency [12] 13.8 µM | Potency [19] 11 µM | Potency [13] 11 µM | Potency [14] 11 µM
inactive: Potency [6]

O=C(Nc1cccc([N+](=O)[O-])c1)c1cc2ccccc2cc1O
active: Potency [3] 11.3 µM
inactive: Potency [1] | Potency [2] | activity change, positive = activation [16] -21.9% | Potency [5] | Potency [6] | Potency [7] | Potency [8] | Potency [10] | Potency [18] | Potency [12] | Potency [19] | Potency [13] | Potency [14] | Potency [15]

CN(C)C(=O)C1(N2CCCCC2)CCN(CC[C@@]2(c3ccc(Cl)c(Cl)c3)CN(C(=O)c3ccccc3)CCO2)CC1
active: Potency [1] 45.8 µM | Potency [2] 47.2 µM | Potency [3] 52.9 µM | Potency [4] 28.6 µM | Potency [5] 20.4 µM | Potency [17] 10.2 µM | Potency [7] 18.2 µM | Potency [8] 28.9 µM | Potency [9] 12.9 µM | Potency [10] 45.8 µM | Potency [11] 11.5 µM | Potency [18] 40.8 µM | Potency [12] 40.8 µM | Potency [19] 18.2 µM | Potency [13] 20.4 µM | Potency [14] 20.4 µM
inactive: activity change, positive = activation [16] -73.9% | Potency [15]

C[n+]1ccn(Cc2ccccc2)c1
inactive: Potency [1] | Potency [2] | Potency [3] | activity change, positive = activation [16] -31.8% | Potency [5] | Potency [6] | Potency [7] | Potency [8] | Potency [9] | Potency [10] | Potency [18] | Potency [12] | Potency [13] | Potency [14] | Potency [15]

CSc1ccc(C(=O)c2[nH]c(=O)[nH]c2C)cc1
inactive: Potency [1] | Potency [2] | Potency [3] | Potency [4] | Potency [5] | Potency [17] | Potency [6] | Potency [7] | Potency [8] | Potency [9] | Potency [10] | max response [11] 2.74% | Potency [18] | Potency [12] | Potency [19] | Potency [13] | Potency [14] | Potency [15]

COc1c(C)c2c(c(O)c1C/C=C(\C)CCC(=O)O)C(=O)OC2
active: Potency [1] 0.151 µM | Potency [2] 0.875 µM
inactive: Potency [3] | Potency [4] | Potency [5] | Potency [6] | Potency [7] | Potency [8] | Potency [9] | Potency [10] | Potency [18] | Potency [12] | Potency [19] | Potency [13] | Potency [14] | Potency [15]

O=c1[nH]sc2cc(Cl)ccc12
inactive: Potency [2] | Potency [3] | activity change, positive = activation [16] -42.9% [at 42.5 µM] | Potency [17] | Potency [6] | Potency [8] | Potency [18] | Potency [15]
active: Potency [1] 0.535 µM | Potency [4] 0.106 µM | Potency [5] 26.8 µM

CC[C@H]1O[C@]2(CC[C@@H]1C)C[C@@H]1C[C@@H](C/C=C(\C)C[C@@H](C)/C=C/C=C3\CO[C@@H]4[C@H](O)C(C)=C[C@@H](C(=O)O1)[C@]34O)O2
inactive: activity change, positive = activation [16] -67.4% | Potency [6] | Potency [15]
active: Potency [1] 21.7 µM | Potency [2] 44.6 µM | Potency [3] 50 µM | Potency [4] 30.4 µM | Potency [5] 43.3 µM | Potency [7] 43.3 µM | Potency [8] 43.3 µM | Potency [9] 38.5 µM | Potency [10] 48.5 µM | Potency [11] 24.3 µM | Potency [18] 48.5 µM | Potency [12] 48.5 µM | Potency [14] 27.3 µM

OCCN1CCN(CC/C=C2/c3ccccc3Sc3ccc(C(F)(F)F)cc32)CC1
inactive: Potency [2] | activity change, positive = activation [16] -67.6% [at 42.5 µM]
active: Potency [1] 21.3 µM | Potency [3] 55.2 µM | Potency [4] 29.8 µM | Potency [5] 21.3 µM | Potency [17] 19 µM | Potency [7] 15.1 µM | Potency [8] 26.8 µM | Potency [9] 19 µM | Potency [10] 23.9 µM | Potency [11] 19 µM | Potency [18] 26.8 µM | Potency [12] 23.9 µM | Potency [19] 15.1 µM | Potency [13] 16.9 µM | Potency [14] 13.4 µM
